cytoskel mod = modifiers of F-actin cytoskeleton organization, primary screen, imaging, HUVEC, phalloidin staining, high-content imaging. HUVEC TNFa F-actin phalloidin imaging. inhibition, % at 2 µM. 91,000 compounds, 0.18% hits. AID 836, 2007;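 active means inhibition above the batch mean plus 3 SD and confirmed as a hit by visual image inspection, cut at about 30% in these data, passing the limit was not always enough; inconclusive means above the inhibition threshold but rejected on visual inspection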
HUVEC tox TNFa = cytotoxicity in TNFa-stimulated HUVEC, primary screen, cytotoxicity control for VCAM1 expression modulator project, imaging, Hoechst nuclei count | HUVEC TNFalpha-stimulated, Hoechst cell count | cell count reduction, % at 2 µM | 93,000 compounds, 0.17% hits | AID 848, 2007;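 active means cell count reduction exceeding the screen mean by over 5 SD, scaled to untreated wells per plate, cut at about 78% in these data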;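 further: cells counted after 24 h of TNF alpha exposure following the 1 h pretreatment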
VCAM1 TNFa inh = inhibitors of TNFa-induced VCAM1 expression, primary screen, imaging, HUVEC, TNFa stimulus, immunofluorescence; 95,000 compounds, 0.48% hits; inhibition, % at 2 µM; AID 802, 2007; HUVEC TNFa-induced VCAM-1 immunofluorescence, high-content imaging;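 active means inhibition above the batch mean plus 3 SD, with images confirmed as a hit by eye, cut at about 37% in these data; inconclusive means inhibition above that limit but hit not confirmed in images; inactive means inhibition not above that limit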;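 further: 0% = TNF-stimulated DMSO wells and 100% = unstimulated control wells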
E-sel TNF inh = E-selectin induction blockers in HUVEC – imaging, immunofluorescence, high content, primary screen. inhibition, % at 2 µM. 120,000 compounds, 0.71% hits. AID 1246, 2008. HUVEC TNFa-induced E-selectin immunofluorescence;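 active means inhibition above the batch mean plus 3 SD, and confirmed as a hit on visual image review, cut at about 43% in these data; inconclusive means passes the inhibition cutoff but fails visual image review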;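 further: 0% = TNF-stimulated DMSO wells and 100% = unstimulated control wells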
The depositor's hits bear a star. An excerpt weighted towards active compounds, which were near 1.1% of everything screened.

How did CN1CCN(CCCC(=O)c2ccc(C3CCCC3)cc2)CC1 do in these assays?
E-sel TNF inh: -22

What do the screens show for `Nc1nnnn1/N=C/C(Br)=C/c1ccccc1`?
cytoskel mod: 23; HUVEC tox TNFa: 4; VCAM1 TNFa inh: 54*; E-sel TNF inh: 34

How did CCc1cc2c(SCC(=O)Nc3cc(C)on3)ncnc2s1 do in these assays?
E-sel TNF inh: 35

What do the screens show for `COc1cc(-c2noc(CCC(=O)Nc3cccnc3)n2)cc(OC)c1OC`?
cytoskel mod: -13; HUVEC tox TNFa: 2; VCAM1 TNFa inh: 7; E-sel TNF inh: 62*

How did O=[N+]([O-])c1ccc(Cl)cc1Sc1nc2ccccc2o1 do in these assays?
cytoskel mod: 23; HUVEC tox TNFa: 2; VCAM1 TNFa inh: 9; E-sel TNF inh: 20

How did Cn1nnnc1SCC(=O)Nc1cc(C(C)(C)C)nn1-c1ccccc1 do in these assays?
cytoskel mod: -63; HUVEC tox TNFa: -4; VCAM1 TNFa inh: 12

Results for COc1cc(NC(=O)Cn2ncc(Cl)c(Cl)c2=O)c(C)cc1[N+](=O)[O-] ?
E-sel TNF inh: 83*

Results for COc1cccc(C(=O)N/N=C/c2ccc(OC3CSC3)cc2)c1 ?
cytoskel mod: -135; HUVEC tox TNFa: 94*; E-sel TNF inh: 10

What do the screens show for `Cc1cc(C(=O)OCC(=O)Nc2ccc(F)cc2)c(C)o1`?
cytoskel mod: 17; HUVEC tox TNFa: -5; VCAM1 TNFa inh: 9; E-sel TNF inh: 5

How did O=C(CSc1ncnc2nc[nH]c12)Nc1ccccc1C(F)(F)F do in these assays?
cytoskel mod: 14; HUVEC tox TNFa: -1; VCAM1 TNFa inh: -5; E-sel TNF inh: 76*

Results for Cc1ccc(C(=O)NCc2n[nH]c(=S)n2-c2ccccc2)cc1[N+](=O)[O-] ?
E-sel TNF inh: 10

Results for COC(=O)CSc1nc(N)nc(C)c1Br ?
cytoskel mod: -29; HUVEC tox TNFa: -4; VCAM1 TNFa inh: 10; E-sel TNF inh: 63*

What do the screens show for `O=c1c2cccnc2[nH]c(=S)n1CCCN1CCN(c2ccc(F)cc2)CC1`?
cytoskel mod: -26; HUVEC tox TNFa: -14; VCAM1 TNFa inh: -13; E-sel TNF inh: 100*

How did Nc1nnnn1/N=C/C=C/c1ccccc1 do in these assays?
E-sel TNF inh: -23

What do the screens show for `O=C(COc1ccc(Cl)cc1[N+](=O)[O-])N/N=C/c1cccs1`?
E-sel TNF inh: -55

What do the screens show for `Cc1cccc(C)c1N1C(=O)CC(N(O)c2ccccc2)C1=O` (centres undefined)?
cytoskel mod: -13; HUVEC tox TNFa: 0; VCAM1 TNFa inh: 23; E-sel TNF inh: 24

What do the screens show for `Cc1c(CCO)c(=O)n(-c2ccccc2)n1S(=O)(=O)c1ccc(Cl)cc1`?
cytoskel mod: 31*; HUVEC tox TNFa: -43; VCAM1 TNFa inh: 13; E-sel TNF inh: 8

What do the screens show for `CCCCn1nnc(NC(=S)NC(=O)c2ccc(-c3cccc(Cl)c3Cl)o2)n1`?
E-sel TNF inh: -4

What do the screens show for `Cc1cc(C)nc(SCc2cnc(C)nc2N)n1`?
E-sel TNF inh: -31

Results for CC(NC(=O)COc1cccc(Br)c1)C(=O)O (centres undefined) ?
cytoskel mod: 43; HUVEC tox TNFa: -2; VCAM1 TNFa inh: -13; E-sel TNF inh: 77*

How did C=CCNC(=O)C1CC(=O)N(c2ccc(OCC(=O)Nc3cccc(OC)c3)cc2)C1 (centres undefined) do in these assays?
cytoskel mod: 52*; HUVEC tox TNFa: 43; VCAM1 TNFa inh: 37; E-sel TNF inh: 10

Results for COc1ccccc1CC1(C)NC(=O)N(CC(=O)N2CC(C)OC(C)C2)C1=O (centres undefined) ?
cytoskel mod: 3; HUVEC tox TNFa: -1; VCAM1 TNFa inh: 4; E-sel TNF inh: 87*

What do the screens show for `COc1ccc(C(=O)C(CN2CCCC2)c2ccccc2)cc1` (centres undefined)?
cytoskel mod: 7; HUVEC tox TNFa: -4; VCAM1 TNFa inh: 84*

How did COc1ccc(CNC(=O)CCc2c(C)nc3ncnn3c2C)cc1 do in these assays?
cytoskel mod: -24; HUVEC tox TNFa: -10; VCAM1 TNFa inh: -2

What do the screens show for `Cn1cccc1/C=N/n1c(-c2ccccc2)n[nH]c1=S`?
cytoskel mod: 12; HUVEC tox TNFa: -18; VCAM1 TNFa inh: -14; E-sel TNF inh: -21

What do the screens show for `CCCCCc1nc2ccccc2c(=O)n1NC(=O)c1c(O)c2cccc3c2n(c1=O)CCC3`?
cytoskel mod: -17; HUVEC tox TNFa: -21; VCAM1 TNFa inh: 8; E-sel TNF inh: 72*

Results for COc1ccc(Nc2nc(C)cc(C)c2C#N)cc1OC ?
cytoskel mod: -2; HUVEC tox TNFa: -4; VCAM1 TNFa inh: 1; E-sel TNF inh: 59*

How did c1ccc2c(c1)nc(NC1CCCCC1)c1nncn12 do in these assays?
cytoskel mod: 12; HUVEC tox TNFa: -16; VCAM1 TNFa inh: 9

What do the screens show for `COc1ccc(N=C2SC(C(=O)O)CC(=O)N2C)cc1` (centres undefined)?
cytoskel mod: -19; HUVEC tox TNFa: -30; VCAM1 TNFa inh: -4; E-sel TNF inh: -1

How did Cn1ccnc1SCC(=O)Nc1cccc([N+](=O)[O-])c1 do in these assays?
E-sel TNF inh: -17

Results for CN(C)c1ccc(NC(=S)NC(=O)/C=C/c2ccc(Cl)cc2)cc1 ?
cytoskel mod: -13; HUVEC tox TNFa: -8; VCAM1 TNFa inh: -2; E-sel TNF inh: 87*

How did Cn1c(NCCN2CCCCC2)cc(=O)n(C)c1=O do in these assays?
E-sel TNF inh: 81*

What do the screens show for `CN(c1ccccc1)S(=O)(=O)c1cccc(C(=O)N2CCN(c3ccccn3)CC2)c1`?
cytoskel mod: -29; HUVEC tox TNFa: 82*; VCAM1 TNFa inh: 42

How did O=C(CCc1ccccc1)Nc1ncc2c(n1)CCCC2=O do in these assays?
cytoskel mod: -7; HUVEC tox TNFa: -14; VCAM1 TNFa inh: -4; E-sel TNF inh: 72*

Results for O=C(Nc1ccccc1)c1cccnc1N1CCCC1 ?
cytoskel mod: -20; HUVEC tox TNFa: 14; VCAM1 TNFa inh: 13; E-sel TNF inh: 20

Results for O=C(Nc1ccc(-c2nc3cccnc3s2)cc1)c1ccco1 ?
E-sel TNF inh: 4

How did CCOC(=O)c1sc(NC(=O)CSc2nc3c(cc2C#N)CCCCCC3)c(C#N)c1C do in these assays?
cytoskel mod: 4; HUVEC tox TNFa: -17; VCAM1 TNFa inh: -13; E-sel TNF inh: -25

What do the screens show for `CCOc1cccc(C(=O)NC(=S)Nc2ccc(N3CCCC3)cc2)c1`?
cytoskel mod: 10; HUVEC tox TNFa: -16; VCAM1 TNFa inh: -2; E-sel TNF inh: 53*

Results for Cc1ccc(/C=C/C(=O)O)cc1S(=O)(=O)NC1CCS(=O)(=O)C1 (centres undefined) ?
E-sel TNF inh: 19

What do the screens show for `O=C(NC1CC1)c1ccc(S(=O)(=O)NC2CCCCCC2)cc1`?
cytoskel mod: 30; HUVEC tox TNFa: -14; VCAM1 TNFa inh: 11; E-sel TNF inh: -14
